The text below walks through data of PubChem BioAssay (NCATS).

Inconclusive results are not listed. Calls of active or inactive are those of the source. Calls follow the shape of the dose curve; as a rule, active = well fitted inhibition curve with a large enough effect; inconclusive = small, poorly fitted or top-dose-only effect; inactive = no such curve, though single readings can be large or run the other way.

For this test, the target named is RecQ-like DNA helicase BLM (Homo sapiens) (UniProt P54132). Put plainly: qHTS Validation Assay for Inhibitors of Bloom's syndrome helicase (BLM) (AID 2364). The settings on record: BLM helicase DNA unwinding, fluorescence, in vitro; series mostly up to 57.1 µM. The source says: Survival of cells and the faithful propagation of the genome depend on elaborate mechanisms of detecting and repairing DNA damage. Treatment of advanced cancer relies on radiation therapy or chemotherapy, which kill cancer cells by causing extensive DNA damage. It is often found, that cancer cells develop resistance to therapy through enhanced activity of DNA repair functions; this has led to an increased interest in developing drugs that interfere with DNA repair, which could sensitize cancer cells to conventional therapy.
Sequence of RecQ-like DNA helicase BLM (Homo sapiens) (P54132 whole entry, looked up): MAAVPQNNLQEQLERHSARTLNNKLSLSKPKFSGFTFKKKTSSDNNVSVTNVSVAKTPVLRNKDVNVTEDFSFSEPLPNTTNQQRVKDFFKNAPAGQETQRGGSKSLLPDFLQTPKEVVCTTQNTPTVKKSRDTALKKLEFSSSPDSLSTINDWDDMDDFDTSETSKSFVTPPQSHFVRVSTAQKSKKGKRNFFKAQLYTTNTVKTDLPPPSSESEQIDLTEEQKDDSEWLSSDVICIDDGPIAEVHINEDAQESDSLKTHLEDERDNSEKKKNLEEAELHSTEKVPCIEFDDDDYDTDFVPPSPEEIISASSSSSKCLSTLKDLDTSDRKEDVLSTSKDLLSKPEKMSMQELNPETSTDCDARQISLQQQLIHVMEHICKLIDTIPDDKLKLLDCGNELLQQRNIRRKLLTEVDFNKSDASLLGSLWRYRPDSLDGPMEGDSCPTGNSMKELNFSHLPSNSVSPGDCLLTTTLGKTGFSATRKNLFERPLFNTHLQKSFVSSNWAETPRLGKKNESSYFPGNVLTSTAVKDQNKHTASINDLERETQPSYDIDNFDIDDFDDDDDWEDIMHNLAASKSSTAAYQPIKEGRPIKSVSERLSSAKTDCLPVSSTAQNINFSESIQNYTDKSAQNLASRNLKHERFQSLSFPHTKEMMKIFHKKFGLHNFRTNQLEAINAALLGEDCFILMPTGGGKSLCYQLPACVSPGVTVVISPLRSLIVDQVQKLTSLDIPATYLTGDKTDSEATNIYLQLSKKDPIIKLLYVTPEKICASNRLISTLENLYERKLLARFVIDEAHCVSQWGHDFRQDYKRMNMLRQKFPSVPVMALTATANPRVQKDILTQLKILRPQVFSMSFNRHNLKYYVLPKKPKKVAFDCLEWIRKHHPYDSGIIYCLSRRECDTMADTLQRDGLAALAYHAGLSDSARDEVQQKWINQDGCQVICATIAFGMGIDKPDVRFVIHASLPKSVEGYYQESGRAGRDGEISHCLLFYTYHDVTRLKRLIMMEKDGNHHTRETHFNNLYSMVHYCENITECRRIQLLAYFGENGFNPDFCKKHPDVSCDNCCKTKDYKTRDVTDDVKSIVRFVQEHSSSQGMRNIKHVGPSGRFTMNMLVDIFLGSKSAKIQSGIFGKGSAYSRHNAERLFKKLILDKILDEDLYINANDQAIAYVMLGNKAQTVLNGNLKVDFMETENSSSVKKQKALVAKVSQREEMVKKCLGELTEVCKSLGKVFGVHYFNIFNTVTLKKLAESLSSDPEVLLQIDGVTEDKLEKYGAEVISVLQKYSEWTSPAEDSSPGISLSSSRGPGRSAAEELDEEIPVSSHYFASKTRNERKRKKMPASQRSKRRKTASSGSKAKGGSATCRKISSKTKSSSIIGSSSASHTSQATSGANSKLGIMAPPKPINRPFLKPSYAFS
This validation qHTS assay pertains to human BLM, which is important in resolving abnormal DNA structures formed during replication or homologous recombination. Shutting down the expression of BLM leads to chromosomal instability and higher radiation sensitivity in cultured cells.
The validation assay was a fluorescence quenching based kinetic qHTS for BLM Helicase DNA unwinding. The activity was measured as ATP-dependent separation of a 20-bp DNA duplex extended by 30-nt single-stranded tails (forked duplex). The forked DNA substrate was tagged with rhodamine fluorophore (carboxytetramethyl rhodamine, TAMRA) and BHQ-2 (Black Hole Quencher 2) dark quencher. Strand separation results in an increase in the fluorescence of TAMRA (excitation 525 nm, emission 598 nm). This substrate construct operates in a red-shifted region where very few compound library members have been noted to fluoresce (PubChem AIDs 593 and 594). An additional feature of the assay is the inclusion of 2.5 ug/ml poly (dIdC), to reduce interference by compounds such as DNA intercalators, a major source of false inhibitors.
Ian Hickson, University of Oxford
Opher Gileadi, Structural Genomics Consortium, University of Oxford
Screening Center PI: Austin, C.P.
Screening Center: NIH Chemical Genomics Center [NCGC]
Three uL of reaction buffer (25 mM Tris-HCl (pH 8.0), 5 mM NaCl, 2 mM MgCl2, 1mM DTT, 0.01% Tween- 20, and 2.5 ug/ml poly(dI-dC), including enzyme (50 nM BLM), were dispensed into a 1536-well Greiner black assay plate via solenoid-valve based nanoliter dispensers. Compounds (23 nl each in columns 5-48) and control (23 nl each in column 2 as dose-response) were transferred via a Kalypsys pintool equipped with a 1536-pin array. The plates were incubated for 15 min at room temperature, and then 1 ul of substrates (200 nM DNA and 2 mM ATP, final concentrations) was added to start the reaction. The plate was transferred into a ViewLux high-throughput CCD imager where the reaction progress was measured in a discontinuous kinetic mode (two reads spaced 2 hours apart, with intermediate room temperature incubation of the covered assay plate) by using standard red-fluorescence optics (excitation filter 525 nm, emission filter 598 nm). Enzyme-free and vehicle (DMSO) controls were included for signal normalization.
Background: In qHTS, concentration-response curves come from the screen itself.
In the case of `C=CCN1CCc2cccc3c2C1Cc1ccc(O)c(O)c1-3` (centres undefined), the result was inactive.
Then `C[N+]1(C)C2CC(OC(=O)C(CO)c3ccccc3)CC1C1OC12` (centres undefined), with “inactive”; and `CN1C[C@@H](CS(=O)(=O)N(C)C)C[C@@H]2c3cccc4c3c(cn4C)C[C@H]21`, with “inactive”; and `COc1ccc2c(c1O)-c1cccc3c1C(C2)N(C)CC3` (centres undefined), with “inactive”.
The entry for `CCCN1CCc2cccc3c2C1Cc1ccc(O)c(O)c1-3` (centres undefined) is “inactive”; for `CC12CCC3C(CCC4=C(O)C(=O)CCC43C)C1CCC2=O` (centres undefined) it is “inactive”.
Then `Oc1ccc2c3c1O[C@H]1[C@@H](O)CC[C@@]4(O)C(C2)N(CC2CCC2)CCC314` (some centres undefined), with “inactive”.
In the case of `C#CCN(C)C(C)Cc1ccccc1` (centres undefined), the compound was called inactive.
On to `C[C@]12CC[C@H]3[C@@H](CCC4C[C@H](O)CC[C@@]43C)[C@@H]1CC[C@@H]2O` (some centres undefined), for which the call was inactive.
For the compound `C=CCN1CC[C@@]2(C)c3cc(O)ccc3CC1[C@@H]2C`, the compound was classed as inactive.
With `CCCN(CCC)[C@@H]1CCc2c(F)ccc(O)c2C1`, the result was inactive.
Then `C[C@H]1C2Cc3ccc(O)cc3[C@]1(C)CCN2CC1CC1`, with “inactive”; and `CCCN1CCc2cc(O)cc3c2C1Cc1ccc(O)c(O)c1-3` (centres undefined), with “inactive”.
As for `COc1cc(C[C@@H](C)N)c(OC)cc1I`, the compound was called inactive.
Turning to `O=C(O)C1C2CCC(O2)C1C(=O)O` (centres undefined), the compound was called inactive.
The entry for `C[C@]12CC[C@@H](O)CC1CCC1C2CC[C@]2(C)C(=O)CC[C@@H]12` (some centres undefined) is “inactive”.
On to `CCCN1CCCC(c2cccc(O)c2)C1` (centres undefined), for which the call was inactive.
Turning to `C[C@H]1OC[C@@H](C[N+](C)(C)C)O1`, the result was inactive.
The entry for `C[C@]12CC[C@H](O)CC1=CCC1C2CC[C@]2(C)C(=O)CC[C@@H]12` (some centres undefined) is “inactive”.
